The nature of assay [1]: AP1 Signaling Pathway (AID 357; active means well fitted curve in either direction with a large enough effect, not every such curve was filed as active;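 further: ME-180 reporter cells stimulated with EGF at its EC50 level; on the % scale 0 is the no-effect control and ±100 the full control effect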). The conditions noted are these: ME-180 AP-1-bla reporter, EGF-induced, beta-lactamase ratio, 5 h; at 7.69 µM (top of the series) unless noted. In a few lines: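 In this screen, ME-180 cells in Opti-MEM with 0.5% dialyzed FBS received EC50 EGF and compound titrations for 5 h. AP-1 reporter beta-lactamase was detected via CCF4 ratio, giving AC50 for positive and negative modulators.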

For assay [2], the target named is Cytochrome P450 1A2 (Homo sapiens) (UniProt P05177). Put plainly: p450-cyp1a2 (AID 410; calls by dose curve; further: potency means the concentration at half of the fitted maximal effect;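 on activity change, negative = inhibition: -100% = full effect of reference inhibitor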). The conditions noted are these: recombinant CYP1A2, luciferin-ME demethylation, luminescence; series mostly up to 11.4 µM. In a few lines: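 Read-out is luminescence from luciferin produced by CYP1A2 demethylation of Luciferin-ME (100uM, at Km). Detection reagent stopped the 60 min NADPH-dependent reaction; signals were normalized to 57 uM furafylline.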

Assay [3] is described as follows: NFAT Signaling Pathway (AID 444; active means well fitted curve in either direction with a large enough effect, not every such curve was filed as active;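 further: carbachol stimulus at about its EC50 of 1 µM final; on the % scale 0 is the no-effect control and ±100 the full control effect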). The conditions noted are these: Jurkat NFAT-bla M1, carbachol, beta-lactamase ratio, 5 h; at 7.69 µM (top of the series) unless noted. In a few lines:
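Read-out: CCF4 FRET ratio (460 nm/530 nm) after 1 h RT dye loading, used for %activity and AC50 from titration series. Cells: Jurkat NFAT-β-lactamase/M1 line, treated with compound plus 1 uM carbachol for 5 h, 37 °C.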

Assay [4] is described as follows: Stat Signaling Pathway (AID 446; active means well fitted curve in either direction with a large enough effect, not every such curve was filed as active;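 further: ME-180 cervical cancer cells given 40 pM IL-6 alongside compound; SIE-controlled beta-lactamase reporter measured as 460/530 nm FRET emission ratio; on the % scale 0 is the no-effect control and ±100 the full control effect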). The conditions noted are these: ME-180 (cervical carcinoma) SIE beta-lactamase reporter, IL-6 stimulated, 5 h; at 7.69 µM (top of the series) unless noted. The method, boiled down:
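Emission at 460 and 530 nm (excitation 405 nm) reports SIE-controlled beta-lactamase in ME-180 cells. Cells received compound with 40 pM IL-6 for 5 hrs at 37 C; data scaled between 300 pM IL-6 and 125 nM JAK-inhibitor controls.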

In assay [5] the target is Glucocorticoid receptor (Homo sapiens) (UniProt P04150). Description: GR-GFP Redistribution (AID 450;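 active means compounds whose dose series gives a full or clear partial fitted curve of increased nuclear translocation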; further: potency means the concentration at half of the fitted maximal effect). The conditions noted are these: U2OS GR-GFP nuclear translocation, laser cytometry, 2 h.
The target is the same in assay [6]. Description: GR-EFC Redistribution (AID 451; calls by dose curve; further: potency means the concentration at half of the fitted maximal effect). The conditions noted are these: CHO-K1 GR-EFC translocation, beta-gal luminescence, 2 h. The method, boiled down:
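Translocation of GR-ED fusion to nuclear EA restores b-gal, read by luminescence after 1 h room-temperature detection. Engineered CHO-K1 biosensor cells, 1,000/well, exposed 2 h at 37 C to titrations up to 46 uM final.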

In assay [7] the target is 3',5'-cyclic-AMP phosphodiesterase 4B (Homo sapiens) (UniProt Q07343). Description: qHTS Assay for Inhibitors of PDE-IV (AID 607; active means well fitted activation curve with a large enough effect in the main read-out, with a control signal flat, not every such curve was filed as active; further: % of control where 0% means no effect). The conditions noted are these: HEK293 ACTOne CNG channel cells, membrane potential fluorescence; series mostly up to 22.9 µM. In a few lines:
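The readout is membrane depolarisation from a cAMP-sensing CNG channel, detected with a potential dye at ex 535/em 590. Cells were HEK293-derived (endogenous PDE-IV) at 1000 cells/well, titrated up to 22.9 uM final.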
Background: In qHTS, concentration-response curves come from the screen itself.

The target in assay [8] is Guanine nucleotide-binding protein G(i) subunit alpha-1 (Homo sapiens) (UniProt P63096). Description: qHTS Assay for Inhibitors of RGS12 GoLoco Motif Activity (Green Fluorophore) (AID 879).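 Further: 0% = labeled peptide with Gαi1 and full inhibition = labeled peptide alone without protein; negative values mean loss of peptide binding seen as reduced polarization.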 The conditions noted are these: Galphai1/FITC-RGS12 GoLoco peptide, fluorescence polarization; series mostly up to 57.1 µM. In a few lines: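 A drop in FITC polarization marked displacement of the FITC-tagged RGS12 GoLoco peptide (10 nM) from Gαi1 (50 nM). Compounds were incubated 10 min at room temperature in Tris pH 7.5 buffer containing 150 mM NaCl, 0.1 mM GDP and 0.05% NP40; unlabeled peptide titration served as control.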

The nature of assay [9]: qHTS Assay for Identification of Small Molecule Agonists for Thrombopoietin (TPO) Signaling Pathway (AID 917). Further: on the % scale 0 is the no-effect control and ±100 the full control effect. The conditions noted are these: TPO signaling pathway reporter cells, agonist qHTS; series mostly up to 38.5 µM. In a few lines:
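Quantitative HTS for pathway activators: compounds were pin-transferred onto IL-3-starved Ba/F3 cells expressing human TPO receptor, TPO was added at its EC50 (26 pM final), and after 24 hrs at 37 C reporter luciferase was measured.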

Assay [10] addresses Muscarinic acetylcholine receptor M1 (Rattus norvegicus) (UniProt P08482). Description: qHTS Assay for Antagonists of Acetylcholine Muscarinic M1 Receptor: Kinetic Measurement of Intracellular Calcium Response (AID 943).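 Further: Fluo-4 calcium signal as peak divided by basal fluorescence over 4 min; nearly all actives have a fitted effect of over 75% in size.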 The conditions noted are these: M1-expressing cells, kinetic intracellular calcium fluorescence; series mostly up to 35.3 µM. In a few lines:
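Quantitative HTS in CHO-M1 (rat receptor) cells: 10 min compound exposure ahead of 100 nM carbachol, Fluo-4 fluorescence followed 4 min, value expressed as peak-to-basal ratio.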

In assay [11] the target is Pyruvate kinase (Leishmania mexicana) (UniProt Q27686). Put plainly: qHTS Validation Assay for Inhibitors of Leishmania Mexicana Pyruvate Kinase (AID 945).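 Further: 0% = DMSO only neutral control wells.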 The conditions noted are these: purified L. mexicana pyruvate kinase, enzyme activity, E451W mutant enzyme; series mostly up to 57.5 µM. The method, boiled down:
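Substrate mix (0.5 mM PEP, 0.1 mM ADP, 7 mM MgCl2, 50 mM KCl, pH 7.2 imidazole) received compound by pin tool, then 0.2 nM LmPYK E451W. After 1 h at room temperature, PKLight was added and luminescence measured.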

Assay [12] has as its target Pyruvate kinase PKM (Homo sapiens) (UniProt P14618). Description: qHTS Assay for Activators of Human Muscle Pyruvate Kinase (AID 954; active means well fitted curve in the direction sought with a large enough effect, not every such curve was filed as active;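 further: 0% = uninhibited enzyme and -100% = no enzyme or full thiadiazolimine inhibition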). The conditions noted are these: purified human muscle pyruvate kinase, luciferase-coupled luminescence, 1 h; series mostly up to 57.5 µM. The method, boiled down: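 PKM2, human, >95% pure, 0.1 nM; PEP 0.5 mM (Km), ADP 0.1 mM; 50 mM imidazole pH 7.2, 50 mM KCl, 0.01% Tween 20, 0.05% BSA; 1 h RT; luciferase luminescence readout.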

Assay [13] has as its target Alpha-galactosidase A (Homo sapiens) (UniProt P06280). Put plainly: Counterscreen for Glucocerebrosidase Inhibitors: qHTS Assay for Human alpha-Galactosidase at pH 4.5 (AID 992). Further: 0% is about no effect. The conditions noted are these: purified enzyme, fluorogenic substrate; series mostly up to 76.9 µM. In a few lines: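 Fluorogenic 4-MU alpha-D-galactoside (80 uM) hydrolysis, 2 nM enzyme, pH 4.5 citrate buffer + 0.005% Tween-20; 20 min RT; NaOH/glycine pH 10 stop; Ex365/Em440. Compounds titrated 0.7 nM–77 uM; Hill-equation AC50.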

Assay [14] concerns the target alpha-glucosidase (Oryza sativa, rice) (UniProt Q653V4). Description: Counterscreen for Glucocerebrosidase Inhibitors: qHTS Assay for Rice alpha-Glucosidase at pH 5.0 (AID 997).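 Further: 0% = full activity with enzyme and -100% = basal without enzyme.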 The conditions noted are these: rice alpha-glucosidase enzyme activity; series mostly up to 76.9 µM. The method, boiled down:
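Endpoint fluorogenic assay at pH 5.0: compounds (0.7 nM to 77 uM) titrated against 4 nM rice enzyme and 400 uM 4-MU-alpha-glucoside for 20 min at room temperature; NaOH/glycine stop, read ex 365/em 440 nm, Hill-fitted AC50.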

Assay [15] addresses Alpha-galactosidase (Coffea arabica) (UniProt Q42656). Description: Counterscreen for Glucocerebrosidase Inhibitors: qHTS Assay for Coffee Bean alpha-Galactosidase at pH 5.9 (AID 998).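 Further: plate controls were uninhibited enzyme for no effect and no-enzyme basal signal for full effect.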 The conditions noted are these: coffee bean alpha-galactosidase enzyme assay; series mostly up to 76.9 µM. In a few lines: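 Fluorogenic 4-MU substrate hydrolysis, 80 uM substrate and 2 nM coffee bean alpha-galactosidase, pH 5.9 citrate buffer, 20 min at room temperature, then NaOH/glycine stop. Titration 0.7 nM–77 uM, normalized to no-enzyme and enzyme controls, AC50 via Hill equation.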

Assay [16] deals with Mitogen-activated protein kinase 10 (Mus musculus) (UniProt Q61831). Put plainly: JNK3 AlphaScreen Assay (AID 530; active means well fitted curve in either direction with a large enough effect, not every such curve was filed as active). The conditions noted are these: JNK3 lysate, c-Jun phosphorylation; series mostly up to 57.1 µM. The method, boiled down:
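Kinase buffer: 20 mM Tris-HCl pH 7.6, 10 mM MgCl2, 1 mM DTT, 0.1 mM Na3VO4, 0.01% Tween-20; ATP 10 uM. Substrate biotin-GST-cJun(1-79), enzyme from activated HepG2 lysates. Detection by Ser73 phospho-antibody AlphaScreen.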
For orientation: Alpha assays give light when donor and acceptor beads are brought close together.

In assay [17] the target is Muscarinic acetylcholine receptor M1 (Rattus norvegicus) (UniProt P08482). Put plainly: qHTS Assay for Antagonists of Acetylcholine Muscarinic M1 Receptor: Measurement of IP-One Response (AID 944). Further: nearly all actives have a fitted effect of over 75% in size. The conditions noted are these: CHO-M1 cells, IP-One HTRF, antagonist mode; series mostly up to 46.1 µM. The method, boiled down:
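Antagonism was measured as loss of carbachol-driven (EC80) IP1 accumulation in CHO cells carrying rat M1, using a homogeneous IP-One TR-FRET kit read at 620 and 665 nm.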

Values without a mark were called inactive. Records with an inconclusive call do not appear. The source made the active and inactive calls. Unless noted, the call rests on the fitted dose curve; in most records, active means well fitted curve in the direction sought with a large enough effect; inconclusive means small, poorly fitted or top-dose-only effect, or another doubt; inactive means no such curve, though single readings can be large; an effect the other way counts as inactive or inconclusive.

Data on 5 compounds can be found in PubChem BioAssay (NCATS).

Chain of Pyruvate kinase PKM (Homo sapiens) (P14618 whole entry, looked up): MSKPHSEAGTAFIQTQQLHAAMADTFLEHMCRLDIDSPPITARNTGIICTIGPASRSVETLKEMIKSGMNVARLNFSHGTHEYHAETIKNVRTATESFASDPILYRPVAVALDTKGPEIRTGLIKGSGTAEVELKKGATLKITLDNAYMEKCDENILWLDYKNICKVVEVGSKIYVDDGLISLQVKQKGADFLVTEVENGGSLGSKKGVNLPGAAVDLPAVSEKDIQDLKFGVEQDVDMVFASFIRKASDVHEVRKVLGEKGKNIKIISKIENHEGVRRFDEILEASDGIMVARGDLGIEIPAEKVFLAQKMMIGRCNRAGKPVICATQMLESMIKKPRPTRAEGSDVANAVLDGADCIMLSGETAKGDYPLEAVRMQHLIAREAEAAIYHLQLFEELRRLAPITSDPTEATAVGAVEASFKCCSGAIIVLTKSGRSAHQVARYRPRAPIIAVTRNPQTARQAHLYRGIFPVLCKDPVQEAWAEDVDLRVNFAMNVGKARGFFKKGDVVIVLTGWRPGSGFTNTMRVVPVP
Chain of 3',5'-cyclic-AMP phosphodiesterase 4B (Homo sapiens) (Q07343 whole entry, looked up): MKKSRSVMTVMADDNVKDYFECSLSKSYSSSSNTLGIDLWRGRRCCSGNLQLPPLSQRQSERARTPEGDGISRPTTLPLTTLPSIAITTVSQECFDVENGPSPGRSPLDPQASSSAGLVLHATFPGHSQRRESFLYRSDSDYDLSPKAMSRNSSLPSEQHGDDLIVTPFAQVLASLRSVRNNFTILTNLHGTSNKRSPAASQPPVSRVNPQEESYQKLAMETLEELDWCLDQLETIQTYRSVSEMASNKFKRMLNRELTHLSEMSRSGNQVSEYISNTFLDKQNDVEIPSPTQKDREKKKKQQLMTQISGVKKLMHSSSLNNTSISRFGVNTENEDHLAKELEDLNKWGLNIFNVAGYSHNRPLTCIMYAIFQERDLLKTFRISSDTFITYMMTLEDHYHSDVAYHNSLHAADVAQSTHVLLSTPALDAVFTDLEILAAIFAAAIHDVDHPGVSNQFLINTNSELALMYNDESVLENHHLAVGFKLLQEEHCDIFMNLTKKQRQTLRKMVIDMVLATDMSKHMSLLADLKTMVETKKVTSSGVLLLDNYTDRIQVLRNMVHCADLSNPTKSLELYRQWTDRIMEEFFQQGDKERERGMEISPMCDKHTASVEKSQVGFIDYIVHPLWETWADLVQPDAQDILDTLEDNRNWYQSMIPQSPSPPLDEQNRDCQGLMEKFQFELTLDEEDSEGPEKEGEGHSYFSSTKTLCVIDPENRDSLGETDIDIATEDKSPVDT
Chain of Muscarinic acetylcholine receptor M1 (Rattus norvegicus) (P08482 whole entry, looked up): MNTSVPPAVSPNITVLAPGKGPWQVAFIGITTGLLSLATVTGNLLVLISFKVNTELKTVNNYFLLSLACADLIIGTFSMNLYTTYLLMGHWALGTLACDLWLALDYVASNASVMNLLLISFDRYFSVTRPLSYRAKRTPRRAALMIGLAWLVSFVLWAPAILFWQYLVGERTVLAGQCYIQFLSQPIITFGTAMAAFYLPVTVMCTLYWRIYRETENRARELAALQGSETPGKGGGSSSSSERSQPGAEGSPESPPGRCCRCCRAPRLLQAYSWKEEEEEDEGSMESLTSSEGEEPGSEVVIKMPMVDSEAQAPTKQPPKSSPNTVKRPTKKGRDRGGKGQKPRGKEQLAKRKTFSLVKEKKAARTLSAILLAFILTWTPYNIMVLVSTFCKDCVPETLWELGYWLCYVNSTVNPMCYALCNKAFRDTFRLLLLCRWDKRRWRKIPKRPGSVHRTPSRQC
Chain of Cytochrome P450 1A2 (Homo sapiens) (P05177 whole entry, looked up): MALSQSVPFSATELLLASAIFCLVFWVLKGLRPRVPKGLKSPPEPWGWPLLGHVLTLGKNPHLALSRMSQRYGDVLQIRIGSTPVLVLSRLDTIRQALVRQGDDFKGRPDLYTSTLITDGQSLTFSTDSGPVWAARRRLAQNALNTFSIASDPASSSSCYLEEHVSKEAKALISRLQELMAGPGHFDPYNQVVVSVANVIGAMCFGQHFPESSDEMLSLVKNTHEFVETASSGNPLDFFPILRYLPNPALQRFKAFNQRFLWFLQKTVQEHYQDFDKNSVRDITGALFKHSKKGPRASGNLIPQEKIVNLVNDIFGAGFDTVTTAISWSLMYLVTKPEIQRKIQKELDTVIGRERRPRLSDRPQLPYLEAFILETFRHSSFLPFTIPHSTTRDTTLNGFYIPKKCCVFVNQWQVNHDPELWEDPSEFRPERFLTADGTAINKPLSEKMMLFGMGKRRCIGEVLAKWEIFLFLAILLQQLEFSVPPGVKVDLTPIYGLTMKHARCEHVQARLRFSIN
Chain of Guanine nucleotide-binding protein G(i) subunit alpha-1 (Homo sapiens) (P63096 whole entry, looked up): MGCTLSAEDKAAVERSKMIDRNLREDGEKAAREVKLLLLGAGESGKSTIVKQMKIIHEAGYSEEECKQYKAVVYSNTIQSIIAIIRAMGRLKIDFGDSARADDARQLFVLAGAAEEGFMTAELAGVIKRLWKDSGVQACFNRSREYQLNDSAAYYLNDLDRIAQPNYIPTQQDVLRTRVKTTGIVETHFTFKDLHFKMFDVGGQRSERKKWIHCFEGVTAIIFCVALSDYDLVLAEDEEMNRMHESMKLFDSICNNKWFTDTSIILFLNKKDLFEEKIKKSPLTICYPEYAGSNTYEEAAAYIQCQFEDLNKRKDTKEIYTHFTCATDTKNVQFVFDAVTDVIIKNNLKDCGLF
Chain of Glucocorticoid receptor (Homo sapiens) (P04150 whole entry, looked up): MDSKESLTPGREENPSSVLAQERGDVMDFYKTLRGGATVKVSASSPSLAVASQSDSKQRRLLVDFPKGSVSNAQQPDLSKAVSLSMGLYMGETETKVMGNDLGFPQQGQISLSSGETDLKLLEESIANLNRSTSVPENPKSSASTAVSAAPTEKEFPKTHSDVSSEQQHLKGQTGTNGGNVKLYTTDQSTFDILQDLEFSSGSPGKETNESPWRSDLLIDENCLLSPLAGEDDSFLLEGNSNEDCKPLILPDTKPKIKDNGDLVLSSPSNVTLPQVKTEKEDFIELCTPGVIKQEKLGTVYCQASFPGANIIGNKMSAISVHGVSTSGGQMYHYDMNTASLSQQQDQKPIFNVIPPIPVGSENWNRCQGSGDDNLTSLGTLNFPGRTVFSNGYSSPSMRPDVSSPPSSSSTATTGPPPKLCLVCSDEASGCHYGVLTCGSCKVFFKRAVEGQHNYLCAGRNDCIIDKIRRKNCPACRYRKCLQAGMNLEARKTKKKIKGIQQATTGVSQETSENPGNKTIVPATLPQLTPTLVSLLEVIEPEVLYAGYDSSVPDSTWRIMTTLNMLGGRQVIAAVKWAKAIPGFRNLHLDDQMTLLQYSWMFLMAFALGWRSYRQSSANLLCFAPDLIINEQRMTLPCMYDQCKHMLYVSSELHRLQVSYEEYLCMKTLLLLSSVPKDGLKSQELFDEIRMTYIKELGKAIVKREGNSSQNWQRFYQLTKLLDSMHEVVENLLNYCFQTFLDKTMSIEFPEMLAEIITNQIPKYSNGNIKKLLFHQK
Chain of Alpha-galactosidase (Coffea arabica) (Q42656 whole entry, looked up): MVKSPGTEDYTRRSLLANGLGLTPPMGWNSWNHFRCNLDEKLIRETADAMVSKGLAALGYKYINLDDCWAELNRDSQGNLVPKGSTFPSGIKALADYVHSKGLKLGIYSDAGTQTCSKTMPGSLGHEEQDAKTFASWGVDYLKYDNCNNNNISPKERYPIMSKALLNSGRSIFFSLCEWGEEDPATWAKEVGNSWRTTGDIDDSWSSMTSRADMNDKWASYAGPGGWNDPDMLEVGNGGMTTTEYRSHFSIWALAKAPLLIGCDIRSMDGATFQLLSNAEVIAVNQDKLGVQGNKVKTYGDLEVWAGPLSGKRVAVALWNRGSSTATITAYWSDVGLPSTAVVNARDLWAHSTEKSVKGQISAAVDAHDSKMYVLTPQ
Chain of Pyruvate kinase (Leishmania mexicana) (Q27686 2-499 E452W): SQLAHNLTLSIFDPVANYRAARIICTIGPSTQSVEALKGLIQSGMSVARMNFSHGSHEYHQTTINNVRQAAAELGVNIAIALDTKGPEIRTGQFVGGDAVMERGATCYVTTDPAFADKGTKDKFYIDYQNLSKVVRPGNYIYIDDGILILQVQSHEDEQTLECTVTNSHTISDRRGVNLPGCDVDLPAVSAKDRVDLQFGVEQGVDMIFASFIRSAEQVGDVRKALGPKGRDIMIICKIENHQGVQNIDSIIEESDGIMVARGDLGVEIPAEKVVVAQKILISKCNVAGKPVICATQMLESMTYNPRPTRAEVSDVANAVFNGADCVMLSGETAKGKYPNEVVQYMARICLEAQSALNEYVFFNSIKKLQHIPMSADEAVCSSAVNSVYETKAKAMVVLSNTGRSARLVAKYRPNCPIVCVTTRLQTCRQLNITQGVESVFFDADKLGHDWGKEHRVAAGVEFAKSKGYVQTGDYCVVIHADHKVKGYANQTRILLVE
Chain of Alpha-galactosidase A (Homo sapiens) (P06280 whole entry, looked up): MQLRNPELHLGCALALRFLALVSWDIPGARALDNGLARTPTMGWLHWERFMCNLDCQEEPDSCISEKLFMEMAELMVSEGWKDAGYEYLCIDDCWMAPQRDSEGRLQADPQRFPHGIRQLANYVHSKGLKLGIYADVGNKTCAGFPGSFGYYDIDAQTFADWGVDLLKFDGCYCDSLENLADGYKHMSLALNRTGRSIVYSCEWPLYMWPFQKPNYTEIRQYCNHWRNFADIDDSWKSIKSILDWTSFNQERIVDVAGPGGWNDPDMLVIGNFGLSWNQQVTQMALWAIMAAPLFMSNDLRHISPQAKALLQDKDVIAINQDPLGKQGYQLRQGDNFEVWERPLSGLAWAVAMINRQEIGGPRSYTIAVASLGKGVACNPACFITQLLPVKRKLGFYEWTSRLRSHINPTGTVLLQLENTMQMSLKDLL

For the compound `C[C@]12CC[C@H](O)C[C@@H]1CC[C@H]1[C@H]2CC[C@]2(C)[C@H](C(=O)CO)CC[C@@H]12`, the activity change, negative = inhibition in assay [1] is 0.537% [at 38 µM]; in assay [3], 0.826% [at 38 µM]. For the same compound, the Potency in [2] is 25.1 µM (active); in assay [5], more than 46 µM; in [6], more than 46 µM. The activity, negative = inhibition in [4] is 11.8% [at 38 µM]. Further, the outcome in [7], in [8], in assay [9], in assay [11], in assay [12] and in [13] was inactive. Also, the compound was classed as inactive in assay [14] and in assay [15]. Moreover, in [10], the Potency entry was “inactive”.

Turning to `Cc1ncc([N+](=O)[O-])n1CCN=[N+]=[N-]`, the values for the activity change, negative = inhibition in assay [1], in [3] and in assay [16] were 3.02%, 5.75% and 2.72% [at 11.4 µM], respectively. In addition, in [2], the Potency result is “inactive”. In addition, the activity, negative = inhibition in [4] is -11.7%. Also, the Potency in [5] was more than 46 µM; in [6], more than 9.22 µM. The compound was classed as inactive in assay [7].

In the case of `C#CCN[C@@H](C)Cc1ccccc1`, the values for the activity change, negative = inhibition in [1] and in [3] were 1.81% [at 38 µM] and 0.0477% [at 38 µM], respectively. Besides, the figures for the Potency in assay [2], in assay [5] and in assay [6] were 15.8 µM (active), more than 46 µM and more than 46 µM, respectively. For the same compound, the activity, negative = inhibition in assay [4] is -23.9% [at 38 µM]. Also, the Potency entry in [16], in assay [10] and in assay [17] was “inactive” each time. The outcome in assay [7], in assay [8], in assay [9], in assay [11], in [12] and in assay [13] was inactive. In addition, the compound was called inactive in [14] and in [15].

For `N[C@H](Cc1ccc(N(CCCl)CCCl)cc1)C(=O)O`, the activity change, negative = inhibition in assay [1] was 23.8% [at 38 µM]; in assay [3] it was -21.6% [at 38 µM]. Further, the results for the Potency in assay [2], in assay [5] and in assay [6] were 15.8 µM (active), more than 46 µM and more than 46 µM, respectively. Moreover, the activity, negative = inhibition in assay [4] was 4.88% [at 38 µM]. Besides, the Potency entry in assay [16] and in assay [17] was “inactive” in each case. Further, the result in assay [7], in assay [8], in assay [11], in [12], in assay [13] and in [14] was inactive. Moreover, in assay [15], the compound was called inactive.

With `COc1cc2c(cc1OC)[C@]13CC[N@+]4(C)CC5=CCO[C@H]6CC(=O)N2[C@@H]1[C@@H]6[C@@H]5C[C@]34O`, the activity change, negative = inhibition in assay [1] was -12.3%; in assay [2], -11.4% [at 2.29 µM]; in assay [3] it was 4.86%; in assay [16] it was 1.38% [at 11.4 µM]. Moreover, the activity, negative = inhibition in assay [4] is -5.46%. The Potency is more than 46 µM in [5] and more than 9.22 µM in assay [6]. For the same compound, the compound was classed as inactive in [7].
